Data: PubChem BioAssay (Tox21)
Records with an inconclusive call do not appear. Where a call stands in place of a potency, no number is given. The source made the active and inactive calls. Calls come from the whole dose curve; as a rule, active = well fitted inhibition curve with a large enough effect in the repeat runs; inconclusive = weak or mixed curves; inactive = flat fitted curve, though single readings scatter.

Target: Voltage-gated inwardly rectifying potassium channel KCNH2 (Homo sapiens) (UniProt Q12809)
Assay: Human Ether-a-go-go-Related Gene (hERG) channel small molecule antagonists: fluorescence cell-based qHTS assay (AID 1671200); note: nearly all actives have a fitted effect of over 50% in size
Conditions: hERG-U2OS cells, FluxOR thallium flux fluorescence; series mostly up to 76.8 µM
Summary of the method: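 Thallium flux as potassium surrogate: FluxOR II dye loaded 1 h at room temperature into hERG-expressing U2OS cells, then stimulus buffer added after 10 min. Kinetic 480 nm excitation/540 nm emission read, 2 min.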
Potency is the fitted concentration of half-maximal effect.

Voltage-gated inwardly rectifying potassium channel KCNH2 (Homo sapiens), sequence (Q12809 whole entry, looked up): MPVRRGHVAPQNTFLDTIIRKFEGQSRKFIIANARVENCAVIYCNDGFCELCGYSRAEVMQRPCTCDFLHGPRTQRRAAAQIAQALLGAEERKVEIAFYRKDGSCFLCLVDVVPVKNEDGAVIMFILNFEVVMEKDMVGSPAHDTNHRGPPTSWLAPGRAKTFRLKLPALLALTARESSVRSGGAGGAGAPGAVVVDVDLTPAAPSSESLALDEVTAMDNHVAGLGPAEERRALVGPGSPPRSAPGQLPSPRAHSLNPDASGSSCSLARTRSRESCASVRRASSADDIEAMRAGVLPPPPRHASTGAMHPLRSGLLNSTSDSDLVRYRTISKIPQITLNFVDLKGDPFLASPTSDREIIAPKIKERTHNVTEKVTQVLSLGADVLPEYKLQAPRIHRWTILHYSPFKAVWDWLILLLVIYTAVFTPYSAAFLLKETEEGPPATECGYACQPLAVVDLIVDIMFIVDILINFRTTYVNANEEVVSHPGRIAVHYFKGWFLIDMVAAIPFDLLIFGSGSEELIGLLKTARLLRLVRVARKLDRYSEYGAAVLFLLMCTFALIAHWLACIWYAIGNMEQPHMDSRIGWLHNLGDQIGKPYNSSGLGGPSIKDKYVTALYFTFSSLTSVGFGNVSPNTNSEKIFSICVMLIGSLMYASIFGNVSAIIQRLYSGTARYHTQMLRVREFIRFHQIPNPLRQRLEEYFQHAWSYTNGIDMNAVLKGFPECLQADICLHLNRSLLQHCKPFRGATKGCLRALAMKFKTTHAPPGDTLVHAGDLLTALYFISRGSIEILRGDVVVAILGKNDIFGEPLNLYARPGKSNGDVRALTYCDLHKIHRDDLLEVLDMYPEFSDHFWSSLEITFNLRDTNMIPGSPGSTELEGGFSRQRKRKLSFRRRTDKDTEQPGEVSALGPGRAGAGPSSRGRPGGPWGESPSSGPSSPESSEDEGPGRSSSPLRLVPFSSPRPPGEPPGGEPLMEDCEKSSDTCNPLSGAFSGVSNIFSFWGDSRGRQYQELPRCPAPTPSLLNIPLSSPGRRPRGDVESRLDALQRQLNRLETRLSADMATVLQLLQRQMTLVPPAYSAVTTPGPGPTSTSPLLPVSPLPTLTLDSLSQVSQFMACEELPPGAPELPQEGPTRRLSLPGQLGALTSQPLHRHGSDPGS

Q: How did the Potency turn out when `CC(=[OH+])/C=C(/C)[O-].CC(=[OH+])/C=C(\C)[O-].CC(=[OH+])/C=C(\C)[O-].[Al]` was run?
A: Its Potency is “inactive”.

Q: For `O=c1c(C2CC(c3ccc(-c4ccc(Br)cc4)cc3)Cc3ccccc32)c(O)sc2ccccc12` (stereo not given), which Potency is on record?
A: The Potency was “inactive”.

Q: `O=C1C=CC(=O)c2ccccc21` was tested. Which Potency did it give?
A: Its Potency is 21.9 µM (active).

Q: How did the Potency turn out when `S=C(SSC(=S)N1CCCCC1)N1CCCCC1` was run?
A: The Potency was “inactive”.

Q: How did the Potency turn out when `CCCCOP(=O)(CCCC)OCCCC` was run?
A: Its Potency is “inactive”.

Q: `Nc1ccc([N+](=O)[O-])cc1Cl` was tested. Which Potency did it give?
A: Its Potency is “inactive”.

Q: How did the Potency turn out when `O=C/C(Cl)=C(/Cl)C(=O)O` was run?
A: Its Potency is “inactive”.

Q: Which Potency does the source give for `COc1ccc(OC)c(C=O)c1` here?
A: The Potency was “inactive”.

Q: With `[Cl][Sb]([Cl])[Cl]` as the compound, how does the Potency read?
A: Its Potency is “inactive”.

Q: Which Potency does the source give for `CCCCCCCCCBr` here?
A: Its Potency is “inactive”.

Q: Which Potency does the source give for `CC(C)(C)C(O)C(Oc1ccc(-c2ccccc2)cc1)n1cncn1` (stereo not given) here?
A: The Potency was “inactive”.

Q: `CC1(C)[C@H](C(=O)O[C@H](C#N)c2cccc(Oc3ccccc3)c2)[C@@H]1/C=C(\Cl)C(F)(F)F` was tested. Which Potency did it give?
A: Its Potency is “inactive”.

Q: For `Clc1ccc(CCC(Cn2ccnc2)Sc2c(Cl)cccc2Cl)cc1` (stereo not given), which Potency is on record?
A: Its Potency is 7.56 µM (active).

Q: For `C[C@@H]1O[C@@H](O[C@H]2C[C@@H](O)[C@]3(CO)[C@H]4[C@H](O)C[C@]5(C)[C@@H](C6=CC(=O)OC6)CC[C@]5(O)[C@@H]4CC[C@]3(O)C2)[C@H](O)[C@H](O)[C@H]1O`, which Potency is on record?
A: The Potency was “inactive”.

Q: `CC(C)Oc1cccc(NC(=O)c2ccccc2C(F)(F)F)c1` was tested. Which Potency did it give?
A: The Potency was 50.4 µM (active).
